# Reference: PubChem BioAssay (Tox21)
# Inconclusive results are not listed. Calls of active or inactive are those of the source. Calls follow the shape of the dose curve; as a rule, active = well fitted curve in the direction sought with a large enough effect in the repeat runs; inconclusive = weak or mixed curves; inactive = no such curve, though single readings can be large; an effect the other way counts as inactive or inconclusive.
# Experiment: A CellTox Green Cytotoxicity Assay to monitor cytotoxicity in HEK293 cells - 16 hour (AID 1224888); also: nearly all actives have a fitted effect of over 35% in size
# Settings: CellTox Green fluorescence, active compounds read high; series mostly up to 76.8 µM; activity change: at the top concentration
# Outline: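 Cells (HEK293, 600/well) and dye reagent are dispensed together. After 5 h at 37 C, 23 nL compound is pinned in. Plates stay at 37 C for 40 h with fluorescence read at 0h, 8h, 16h, 24h, 32h and 40h.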
# % is scaled to controls: 0 for no effect and ±100 for the full control effect.
row,SMILES,activity change
1,CC(=O)NC(=O)c1ccccc1O,-2.39% [at 35.3 µM] (inactive)
2,O=C1NC(=O)C2CC=CCC12 (centres undefined),-0.195% (inactive)
3,CC1=NN(c2cccc(S(=O)(=O)O)c2)C(=O)C1,20.5% (inactive)
4,CCCc1nn(C)c2c(=O)[nH]c(-c3cc(S(=O)(=O)N4CCN(C)CC4)ccc3OCC)nc12,-16.5% [at 35.3 µM] (inactive)
5,CN(C)C(=O)Oc1ccc[n+](C)c1,4.43% [at 35.3 µM] (inactive)
6,C=CC(C)(CCC=C(C)C)OC(=O)CC (centres undefined),1.62% (inactive)
7,C[N+]12CCC(CC1)C(OC(=O)C(O)(c1ccccc1)c1ccccc1)C2 (centres undefined),2.9% [at 35.3 µM] (inactive)
8,CC1=CCC(O)(C(C)C)CC1 (centres undefined),-27% (inactive)
9,c1coc(CNc2ncnc3nc[nH]c23)c1,-2.74% (inactive)
10,Cc1onc(-c2c(Cl)cccc2Cl)c1C(=O)Cl,-5.87% [at 35.3 µM] (inactive)
11,CCCC(=O)O[C@]1(C(=O)CC)CC[C@H]2[C@@H]3CCC4=CC(=O)CC[C@]4(C)[C@H]3[C@@H](O)C[C@@]21C,-1.74% [at 35.3 µM] (inactive)
12,NCCCC[C@H](N[C@@H](CCc1ccccc1)C(=O)O)C(=O)N1CCC[C@H]1C(=O)O,0.711% [at 35.3 µM] (inactive)
13,CC(=O)O[C@@]12CO[C@@H]1C[C@H](O)[C@@]1(C)C(=O)[C@H](O)C3=C(C)[C@@H](OC(=O)[C@H](O)[C@@H](NC(=O)OC(C)(C)C)c4ccccc4)C[C@@](O)([C@@H](OC(=O)c4ccccc4)[C@H]21)C3(C)C,-1.03% [at 35.3 µM] (inactive)
14,COC(=O)C1=C(C)NC(C)=C(C(=O)OC(C)C)C1c1cccc2nonc12 (centres undefined),-0.978% [at 35.3 µM] (inactive)
15,CC(C)CC(C)(N)C#N (centres undefined),18.8% (inactive)
16,CCCCCCCCN1CCCC1=O,7.17% (inactive)
17,Nc1ccn([C@@H]2O[C@H](CO)[C@@H](O)C2(F)F)c(=O)n1,0.632% [at 35.3 µM] (inactive)
18,NC(=O)N1c2ccccc2CC(=O)c2ccccc21,-12.5% [at 35.3 µM] (inactive)
19,CCCCOCCOC(=O)COc1cc(Cl)c(Cl)cc1Cl,-6.65% (inactive)

row,SMILES,activity change
1,COc1cc2c(cc1OC)-c1cc3ccc(OC)c(OC)c3c[n+]1CC2,1.2% (inactive)
2,CCOCC(C)O (centres undefined),5.35% (inactive)
3,CC(C)COC(=O)c1ccc(N)cc1,-10.2% [at 35.3 µM] (inactive)
4,CC(COc1ccccc1)NN (centres undefined),-1.8% [at 35.3 µM] (inactive)
5,CCCCCCCCCCOc1cc2c(=O)c(C(=O)OCC)c[nH]c2cc1OCC,0.406% [at 6.97 µM] (inactive)
6,C[N+]1(C)[C@@H]2CC(OC(=O)[C@H](CO)c3ccccc3)C[C@H]1[C@@H]1O[C@@H]12 (some centres undefined),4.07% [at 35.3 µM] (inactive)
7,COC(=O)Nc1ccc(Cl)c(Cl)c1,-10.3% (inactive)
8,CC(C)c1ccc2ncccc2c1,3.77% (inactive)
9,CC(=O)Nc1ccc(OCC(O)CNC(C)C)cc1 (centres undefined),1.34% [at 35.3 µM] (inactive)
10,CCCCCC(=O)OCCc1ccccc1,4.93% (inactive)
11,C=CCCCCCCCCC(=O)OCC,15.5% (inactive)
12,CN1CC(=O)N/C1=N/C(=O)Nc1cccc(Cl)c1,2.56% [at 35.3 µM] (inactive)
13,O=S(=O)(O)c1cc(O)c(O)c(S(=O)(=O)O)c1,-16.3% (inactive)
14,CCCCc1nc(Cl)c(CO)n1Cc1ccc(-c2ccccc2-c2nn[nH]n2)cc1,1.05% [at 35.3 µM] (inactive)
15,CCOC(=O)CCC(=O)OCC,-13.7% (inactive)
16,CC(C)(C#N)Nc1nc(Cl)nc(NC2CC2)n1,14.8% (inactive)
17,O=[N+]([O-])c1ccc(/C=N\O)o1,6.76% [at 35.3 µM] (inactive)
18,CCCOC(=O)CC,2.65% (inactive)

# Experiment: qHTS RealTime-Glo MT Cell Viability Assay in HepG2 cells - 0 hour (AID 1224889); also: nearly all actives have a fitted effect of over 50% in size; also: potency is read from the fitted curve at half-maximal effect
# Settings: RealTime-Glo luminescence; series mostly up to 76.8 µM; activity change, negative = cytotoxicity: at the top concentration
# Outline: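 Cell number in HepG2 cultures estimated from NanoLuc luminescence generated by metabolic reduction of a prosubstrate by living cells. The homogeneous, nonlytic format allowed repeated reads at 0, 8, 16, 24, 32 and 40 h of compound exposure.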
SMILES,"activity change, negative = cytotoxicity",Potency
CC(=O)NC(=O)c1ccccc1O,-4.88% [at 35.3 µM] (inactive),–
O=C1NC(=O)C2CC=CCC12 (centres undefined),7.34% (inactive),–
CC1=NN(c2cccc(S(=O)(=O)O)c2)C(=O)C1,-11.6% (inactive),–
CCCc1nn(C)c2c(=O)[nH]c(-c3cc(S(=O)(=O)N4CCN(C)CC4)ccc3OCC)nc12,-1.27% [at 35.3 µM] (inactive),–
CN(C)C(=O)Oc1ccc[n+](C)c1,16.2% [at 35.3 µM] (inactive),–
C=CC(C)(CCC=C(C)C)OC(=O)CC (centres undefined),0% (inactive),–
C[N+]12CCC(CC1)C(OC(=O)C(O)(c1ccccc1)c1ccccc1)C2 (centres undefined),0.152% [at 35.3 µM] (inactive),–
CC1=CCC(O)(C(C)C)CC1 (centres undefined),4.47% (inactive),–
c1coc(CNc2ncnc3nc[nH]c23)c1,-5.84% (inactive),–
Cc1onc(-c2c(Cl)cccc2Cl)c1C(=O)Cl,-7.15% [at 35.3 µM] (inactive),–
CCCC(=O)O[C@]1(C(=O)CC)CC[C@H]2[C@@H]3CCC4=CC(=O)CC[C@]4(C)[C@H]3[C@@H](O)C[C@@]21C,–,1690 nM (active)
NCCCC[C@H](N[C@@H](CCc1ccccc1)C(=O)O)C(=O)N1CCC[C@H]1C(=O)O,6.82% [at 35.3 µM] (inactive),–
CC(=O)O[C@@]12CO[C@@H]1C[C@H](O)[C@@]1(C)C(=O)[C@H](O)C3=C(C)[C@@H](OC(=O)[C@H](O)[C@@H](NC(=O)OC(C)(C)C)c4ccccc4)C[C@@](O)([C@@H](OC(=O)c4ccccc4)[C@H]21)C3(C)C,2.3% [at 35.3 µM] (inactive),–
COC(=O)C1=C(C)NC(C)=C(C(=O)OC(C)C)C1c1cccc2nonc12 (centres undefined),–,1070 nM (active)
CC(C)CC(C)(N)C#N (centres undefined),5.25% (inactive),–
CCCCCCCCN1CCCC1=O,-2.36% (inactive),–
Nc1ccn([C@@H]2O[C@H](CO)[C@@H](O)C2(F)F)c(=O)n1,0.484% [at 35.3 µM] (inactive),–
NC(=O)N1c2ccccc2CC(=O)c2ccccc21,6.37% [at 35.3 µM] (inactive),–
CCCCOCCOC(=O)COc1cc(Cl)c(Cl)cc1Cl,-8.59% (inactive),–

SMILES,"activity change, negative = cytotoxicity",Potency
COc1cc2c(cc1OC)-c1cc3ccc(OC)c(OC)c3c[n+]1CC2,-4.86% (inactive),–
CCOCC(C)O (centres undefined),5.27% (inactive),–
CC(C)COC(=O)c1ccc(N)cc1,3.14% [at 35.3 µM] (inactive),–
CC(COc1ccccc1)NN (centres undefined),1.56% [at 35.3 µM] (inactive),–
CCCCCCCCCCOc1cc2c(=O)c(C(=O)OCC)c[nH]c2cc1OCC,9.73% [at 6.97 µM] (inactive),–
COC(=O)Nc1ccc(Cl)c(Cl)c1,11.2% (inactive),–
CC(C)c1ccc2ncccc2c1,0.172% (inactive),–
CC(=O)Nc1ccc(OCC(O)CNC(C)C)cc1 (centres undefined),5.5% [at 35.3 µM] (inactive),–
CCCCCC(=O)OCCc1ccccc1,15.2% (inactive),–
C=CCCCCCCCCC(=O)OCC,0.108% (inactive),–
CN1CC(=O)N/C1=N/C(=O)Nc1cccc(Cl)c1,8.38% [at 35.3 µM] (inactive),–
Cc1nc2ccc(CN(C)c3ccc(C(=O)N[C@@H](CCC(=O)O)C(=O)O)s3)cc2c(=O)[nH]1,1.63% [at 35.3 µM] (inactive),–
O=S(=O)(O)c1cc(O)c(O)c(S(=O)(=O)O)c1,1.78% (inactive),–
CCCCc1nc(Cl)c(CO)n1Cc1ccc(-c2ccccc2-c2nn[nH]n2)cc1,-11.5% [at 35.3 µM] (inactive),–
CCOC(=O)CCC(=O)OCC,-0.381% (inactive),–
CC(C)(C#N)Nc1nc(Cl)nc(NC2CC2)n1,-17.3% (inactive),–
O=[N+]([O-])c1ccc(/C=N\O)o1,-1.54% [at 35.3 µM] (inactive),–
CCCOC(=O)CC,9.28% (inactive),–
